Screens (PubChem)
Sampled rows, rich in hits. Any-hit rate of the full collection: about 12%.
JMJD2A Tudor: blocks the human JMJD2A Tudor domain; O75164; AlphaScreen JMJD2A-Tudor / H3K4me3 peptide binding; Potency, µM (series often up to 114 µM), for inactives: at the highest dose activity change, negative = inhibition, usual class: inhibitors; hit rate 4.4% among 390,000; AID 504339; note: % is set by controls: 0 for no effect and ±100 for the full control effect; nearly all actives have a fitted effect of over 50% in size
BAZ2B block: BAZ2B (human) inhibition. AlphaScreen BAZ2B-H3K14Ac peptide displacement. hit rate 4.4% among 360,000. Q9UIF8. AID 504333. Potency, µM (top dose mostly 114 µM), without a hit: top-dose activity change, negative = inhibition, most hits filed as inhibitors; note: % is set by controls: 0 for no effect and ±100 for the full control effect; nearly all actives have a fitted effect of over 60% in size
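Compounds, titrated to a top concentration of 110 uM, were incubated 30 min at room temperature with preformed BAZ2B/acetyl-K14 H3 peptide complex (50 nM each). Proximity signal was measured by AlphaScreen after 20 min with beads.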
HP1b chromo inh: HP1-beta chromodomain-methylated histone interaction inhibition; AID 540317; AlphaScreen HP1-beta / biotin-H3K9me3 peptide binding; Potency, µM (doses to about 114 µM), for the others: at the highest dose activity change, negative = inhibition, most hits filed as inhibitors; P83916; hit rate 0.56% among 390,000; note: nearly all actives have a fitted effect of over 70% in size
Target sequence (P83916 whole entry, looked up): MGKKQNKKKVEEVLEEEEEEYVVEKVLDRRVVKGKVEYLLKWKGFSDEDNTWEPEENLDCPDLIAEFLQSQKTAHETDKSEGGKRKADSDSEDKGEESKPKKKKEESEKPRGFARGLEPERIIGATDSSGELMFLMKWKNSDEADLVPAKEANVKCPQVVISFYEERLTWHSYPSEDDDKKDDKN
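AlphaScreen: HP1-beta (50 nM) preformed 30 min with biotin-H3(1-18)K9me3 peptide (50 nM) in PBS pH 7.4, 0.01% Tween-20. Compound added for 30 min at RT, then streptavidin donor/nickel chelate acceptor beads (10 ug/mL) for 30 min.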
G9a inh: blocks human histone lysine methyltransferase G9a; hit rate 8.8% among 350,000; G9a H3K9 monomethylation, AlphaScreen, 2 h; Q96KQ7; Potency, µM (series often up to 102 µM), for the others: at the highest dose activity, negative = inhibition, usual class: inhibitors; note: % is set by controls: 0 for no effect and ±100 for the full control effect; nearly all actives have a fitted effect of over 75% in size
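Compounds were preincubated with 20 nM G9a for 15 min, after which biotinylated H3K9 peptide (500 nM) and SAM (20 uM) started a 2 h room-temperature reaction. Monomethylated product was quantified by antibody-based AlphaScreen chemiluminescence.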
Sfp inh: Sfp phosphopantetheinyl transferase inhibition | AID 1490 | Potency, µM, without a hit: largest response in the series, negative = inhibition, usual class: inhibitors | hit rate 3.5% among 310,000 | Biochemical Sfp PPTase activity, qHTS | Q9F4F7;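 note: the enzyme is Sfp with the accession as filed and its product quenches rhodamine fluorescence; 0% = enzyme reaction without inhibitor and -100% = no enzyme wells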
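After 15 min at room temperature with compound, 15 nM Sfp received 5 uM rhodamine-CoA plus 12.5 uM BHQ-2-ybbR (50 mM Hepes pH 7.6, 10 mM MgCl2). Rate came from the fluorescence difference over 30 min, ex 525/em 598 nm.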
PLK1 PBD block: inhibitors of human PLK1 polo-box domain binding. P53350. Plk1 PBD binding of FITC phosphopeptide, fluorescence polarization. Potency, µM, for the others: max response, negative = inhibition, actives largely listed as inhibitors. hit rate 2.8% among 360,000. AID 720504; note: series mostly up to about 57 µM; % is set by controls: 0 for no effect and ±100 for the full control effect; nearly all actives have a fitted effect of over 65% in size
Target sequence (P53350 whole entry, looked up, the tested form may be a part): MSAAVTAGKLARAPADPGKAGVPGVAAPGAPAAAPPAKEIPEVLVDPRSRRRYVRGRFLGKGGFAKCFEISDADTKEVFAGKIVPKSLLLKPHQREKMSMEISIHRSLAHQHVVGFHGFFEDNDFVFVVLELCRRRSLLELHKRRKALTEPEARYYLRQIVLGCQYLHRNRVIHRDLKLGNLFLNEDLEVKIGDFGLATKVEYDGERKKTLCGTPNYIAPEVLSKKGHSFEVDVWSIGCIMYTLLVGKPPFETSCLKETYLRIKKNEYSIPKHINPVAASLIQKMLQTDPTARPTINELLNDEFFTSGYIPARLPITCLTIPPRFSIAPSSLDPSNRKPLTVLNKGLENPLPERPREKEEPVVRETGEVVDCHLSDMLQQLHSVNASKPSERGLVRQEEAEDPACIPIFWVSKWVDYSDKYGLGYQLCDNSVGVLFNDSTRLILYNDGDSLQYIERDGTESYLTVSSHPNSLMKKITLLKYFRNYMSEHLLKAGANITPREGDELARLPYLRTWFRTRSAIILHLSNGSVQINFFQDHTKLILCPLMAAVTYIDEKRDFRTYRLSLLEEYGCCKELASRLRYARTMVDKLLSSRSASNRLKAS
An asterisk follows results filed as active; ? = inconclusive; · = no result given; [ ] = dose if it differs, or a comment. Calls come from the whole dose curve; as a rule, active = well fitted curve in the direction sought with a large enough effect; inconclusive = small, poorly fitted or top-dose-only effect, or another doubt; inactive = no such curve, though single readings can be large; an effect the other way counts as inactive or inconclusive. Potency is the fitted concentration of half-maximal effect.

SMILES | JMJD2A Tudor | BAZ2B block | HP1b chromo inh | G9a inh | Sfp inh | PLK1 PBD block
Cc1ccc(SCC(=O)Nc2ccc(S(=O)(=O)Nc3nccs3)cc2)cc1 | -26.5% | ? | -5.1% | 12.6µM* | 4.6% | -27.8%
COc1ccc2[nH]cc(CCNc3ncnc4ccc(-c5c(C)noc5C)cc34)c2c1 | · | · | · | -43.2%[0.501 µM] | 13.0% | ·
Cc1c(Cl)cccc1NC(=O)CCn1cnnn1 | -16.0% | -7.7% | 13.9% | 8.0%[59 µM] | · | ·
CCOC(=O)C(NC(C)=O)C(OC(C)=O)c1cccc([N+](=O)[O-])c1 (centres undefined) | 3.3% | -5.1% | 30.4% | 35.5%[0.501 µM] | 7.5% | -0.7%
Cc1ccc(NC2=C(NCCO)C(=O)c3ccccc3C2=O)cc1 | 50.1µM* | 14.1µM* | ? | 11.2µM* | -6.8% | -14.4%
N#Cc1ccccc1Sc1ccccc1C(=O)NCC(c1ccco1)N1CCCC1 (centres undefined) | ? | 50.1µM* | ? | 2.82µM* | · | -9.9%
Cc1noc(C)c1-c1nc(N(C)C)c2ccccc2n1 | · | · | · | 2.5%[0.501 µM] | -23.3% | ·
O=C(COC(=O)/C=C/c1ccco1)Nc1cc(S(=O)(=O)N2CCOCC2)ccc1Cl | -15.0% | · | 4.6% | · | · | -14.4%
COc1ccc(NC2=C3CCCC=C3N(c3ccc(OC)cc3)C2=O)cc1 | ? | -32.3% | 5.7% | 39.8µM* | -5.4% | ?
CCOc1ccccc1CN(CCc1ccc2c(c1)OCO2)Cc1cc(OC)c(OC)cc1OC | 5.62µM* | 44.7µM* | ? | 0.708µM* | · | ·
Oc1ccc(Br)cc1CNc1cccc2cccnc12 | ? | ? | 19.2% | 15.9%[0.501 µM] | -1.2% | -15.5%
Cc1noc(NS(=O)(=O)c2ccc(NC(=O)c3ccc(N4C(=O)c5ccccc5C4=O)cc3)cc2)c1C | -35.4% | 50.1µM* | -5.0% | 2.1% | 19.4% | -25.9%
Fc1ccccc1NC(=S)NCCc1ccc(Cl)cc1 | -4.1% | 4.5% | 53.7% | 3.7% | 5.7% | -10.2%
C=CCOc1ccc(C(=O)/C=C2/C(=O)Nc3ccccc32)cc1 | -17.1% | -38.7% | 35.6% | ? | 12.6% | -8.1%
CCn1cnc2cc(NCc3cccs3)ccc21 | -32.4% | ? | 6.7% | 44.7µM* | 11.5% | -17.6%
Cc1ccc(CCNC(=O)c2cc3sccc3n2Cc2ccc(C)cc2)cc1 | -27.2% | -13.6% | 14.0% | 5.8%[59 µM] | · | ·
NS(=O)(=O)c1ccc(N/N=C/c2ccc(O)c(O)c2O)c([N+](=O)[O-])c1 | 8.91µM* | 35.5µM* | 12.6µM* | · | 3.98µM* | 2.99µM*
Nc1nc2c(s1)COc1ccccc1-2 | -32.0% | -25.6% | ? | 31.6µM* | 15.8µM* | 18.9µM*
CC(C(=O)O)N1C(=O)/C(=C/C=C/c2ccco2)SC1=S (centres undefined) | 3.16µM* | 2.51µM* | ? | 3.16µM* | 50.1µM* | 4.74µM*
Fc1ccc(CN2CCC(Cc3ccccc3)CC2)cc1F | 28.2µM* | ? | -32.9% | 10µM* | -12.9% | -1.8%
O=S1(=O)Nc2c(cc(Cl)c3ccc(Cl)nc23)-c2ccccc21 | 39.8µM* | · | ? | · | · | ·
CCN(CC)c1ccc(NC(=O)COc2ccccc2C#N)cc1S(=O)(=O)Nc1ccc(OC)cc1 | -26.4% | -5.0% | -13.3% | ? | -15.6% | ?
COc1ccc(-c2nc(-c3ccc4c(c3)OCO4)[nH]c2-c2ccc(OC)cc2)cc1 | 12.6µM* | 17.8µM* | ? | -47.1%[59 µM] | 15.4% | -9.8%
Cc1cc(C)nc(N/N=C2/CCCC/C2=C\c2ccccc2)n1 | -24.7% | -27.2% | 31.1% | -1.9% | 5.2% | -6.0%
COc1ccc2c(C)cc(N3CCN(Cc4ccccc4)CC3)nc2c1 | -5.0% | 3.4% | 20.6% | 14.3%[2.33 µM] | -4.5% | -7.0%
SMILES | JMJD2A Tudor | BAZ2B block | HP1b chromo inh | G9a inh | Sfp inh | PLK1 PBD block
CCCCn1c(N)c(N(CCC(C)C)C(=O)C2=NN(c3cc(C)ccc3C)C(=O)CC2)c(=O)[nH]c1=O | -0.7% | 12.5% | 55.3% | 39.8µM* | · | -10.9%
COc1cc(-c2noc(-c3ccc(NCCc4ccccc4)c([N+](=O)[O-])c3)n2)cc(OC)c1OC | 0.7% | -0.5% | 46.7% | -44.3%[59 µM] | · | ·
Clc1cc(Br)ccc1OCCOCCOc1cccc2cccnc12 | 4.3% | -16.3% | 76.9% | 4.4%[12.7 µM] | -7.6% | 4.3%
CCc1ccc2c(c1)c(=O)c(C(=O)c1ccccc1)cn2CC(=O)Nc1ccc(C)c(Cl)c1 | ? | -11.9% | 8.3% | -7.4%[59 µM] | · | ·
Cc1ccc(CNC(=O)C(=O)Nc2c3c(nn2-c2ccc(F)cc2)CSC3)cc1 | -1.0% | -1.0% | 35.2% | 15.5%[59 µM] | · | ·
Cc1cccc(OCc2nnc(SCC(=O)Nc3ccc(C)cc3C)o2)c1 | ? | 11.6% | 14.4% | 15.6%[59 µM] | · | ·
Oc1ccc(C2C(c3ccccc3)=NN=C(c3ccc(Cl)cc3)N2O)c(O)c1 (centres undefined) | -30.3% | -31.8% | 1.0% | 11.2µM* | -21.9% | -3.1%
Cc1ccccc1CSc1nc2c(sc3ccccc32)c(=O)n1CCCC(=O)NCCCOC(C)C | -1.7% | -12.5% | 44.6% | 2.1%[59 µM] | · | ·
